Reference: PubChem BioAssay (NCI)
The panel holds about 79,000 compounds, 15% with a hit somewhere; the sample as a whole holds those more often. Active and inactive are the calls of the source. No stated cut-off is given here; in the data, active means growth inhibition above about 70%; inactive means the rest.

Experiments:
[1] = NCI Yeast Anticancer Drug Screen. Data for the rad50 strain (AID 155);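 further: 0% = growth of vehicle-only cultures of the same strain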; conditions: S. cerevisiae rad50 strain growth inhibition, active compounds read high
How it was run: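 Inhibition values express reduced yeast growth in compound-treated cultures relative to vehicle-treated controls.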

[2] = NCI Yeast Anticancer Drug Screen. Data for the mec2-1 strain (AID 157); conditions: S. cerevisiae mec2-1 strain, active compounds read high
How it was run: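 Each compound was tested on mec2-1 yeast, a strain altered in DNA damage repair or cell cycle control. Growth inhibition is reported relative to vehicle.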

[3] = NCI Yeast Anticancer Drug Screen. Data for the sgs1 mgt1 strain (AID 161);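 further: 0% = growth of cultures given vehicle only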; conditions: S. cerevisiae sgs1 mgt1 strain, active compounds read high
How it was run: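 Read-out: growth inhibition vs vehicle controls. Cells: mutant yeast strain deficient in DNA damage repair.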

[4] = NCI Yeast Anticancer Drug Screen. Data for the cln2 rad14 strain (AID 165);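 further: 0% = growth equal to vehicle treated cultures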; conditions: S. cerevisiae cln2 rad14 strain, active compounds read high
How it was run: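 Test compounds were added to cln2 rad14 yeast cultures; inhibition of growth was then determined by comparison with vehicle treatment.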

[5] = NCI Yeast Anticancer Drug Screen. Data for the bub3 strain (AID 167); conditions: S. cerevisiae bub3 mutant strain, active compounds read high
How it was run: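 Steps: expose the mutant yeast strain to compound; grow alongside vehicle-treated cultures; measure growth; express inhibition against the vehicle cultures.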

[6] = NCI Yeast Anticancer Drug Screen. Data for the mlh1 rad18 strain (AID 175); conditions: S. cerevisiae mlh1 rad18 strain growth inhibition, active compounds read high
How it was run: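 Inhibition values reflect reduced growth of mutant yeast versus vehicle-treated controls following compound exposure; the mutations affect DNA damage repair.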

[7] = at 5.0 µM (retest, dose inferred, filed as 0.5)
[8] = at 50.0 µM (retest, dose inferred, filed as 5.0)

Measured: growth inhibition

CCC[CH2][Sn]([CH2]CCC)([O]C(=O)C(N)CSC)[O]C(=O)C(N)CSC (configuration not stated)
inactive: [1]; [7] 7% | [1]; [8] 7% | [2]; [7] 10% | [2]; [8] 10% | [3]; [7] -5% | [3]; [8] -5% | [4]; [7] 1% | [4]; [8] 1% | [4]; at 50.0 µM 52.9% | [5]; [7] -4% | [5]; [8] -4% | [6]; [7] -18% | [6]; [8] -18%
active: [1]; at 50.0 µM 90% | [2]; at 50.0 µM 89.3% | [3]; at 50.0 µM 86.2% | [5]; at 50.0 µM 88.8% | [6]; at 50.0 µM 83.1%

[CH3][Sn]([Br])([Br])[CH2]CCCBr
inactive: [1]; [7] 22% | [2]; [7] 10% | [3]; [7] 23% | [4]; [7] 7% | [5]; [7] 13% | [6]; [7] 27%
active: [1]; [8] 95% | [1]; at 50.0 µM 89.7% | [2]; [8] 94% | [2]; at 50.0 µM 93.4% | [3]; [8] 97% | [3]; at 50.0 µM 73.2% | [4]; [8] 93% | [4]; at 50.0 µM 86.1% | [5]; [8] 93% | [5]; at 50.0 µM 90.7% | [6]; [8] 86% | [6]; at 50.0 µM 85.1%

COC(=O)[C@@]12OC[C@]34[C@H]([C@@H](O)[C@@H]1O)[C@@]1(C)CC(=O)C(O)=C(C)[C@@H]1C[C@H]3OC(=O)[C@H](OC(=O)/C=C(\C)C(C)C)[C@@H]24
active: [1]; [7] 96% | [1]; [8] 99% | [1]; at 50.0 µM 91.5% | [2]; [7] 95% | [2]; [8] 100% | [2]; at 50.0 µM 93.7% | [3]; [7] 96% | [3]; [8] 99% | [3]; at 50.0 µM 93% | [4]; [7] 96% | [4]; [8] 99% | [4]; at 50.0 µM 90.8% | [5]; [7] 93% | [5]; [8] 99% | [5]; at 50.0 µM 91.5% | [6]; [7] 97% | [6]; [8] 99% | [6]; at 50.0 µM 92%

CN1CSC(=S)N(C)C1
inactive: [1]; [7] 21% | [2]; [7] 19% | [3]; [7] 17% | [4]; [7] 13% | [5]; [7] 4% | [6]; [7] 4%
active: [1]; [8] 95% | [1]; at 50.0 µM 97.3% | [2]; [8] 99% | [2]; at 50.0 µM 99.5% | [3]; [8] 97% | [3]; at 50.0 µM 95.9% | [4]; [8] 98% | [4]; at 50.0 µM 94.3% | [5]; [8] 96% | [5]; at 50.0 µM 99.5% | [6]; [8] 96% | [6]; at 50.0 µM 95.7%

CCOC(=O)NC(=S)[S][Sb]([S]C(=S)NC(=O)OCC)[S]c1nc2ccc(N=Nc3ccc(NS(=O)(=O)c4ccc(NC(=O)C(N5CC5)(N5CC5)N5CC5)cc4)cc3)cc2s1
inactive: [2]; [7] 33% | [3]; [7] 46% | [4]; [7] 16% | [5]; [7] 24%
active: [1]; [7] 70% | [1]; [8] 99% | [1]; at 50.0 µM 99.2% | [2]; [8] 99% | [2]; at 50.0 µM 99.6% | [3]; [8] 99% | [3]; at 50.0 µM 99.5% | [4]; [8] 98% | [4]; at 50.0 µM 99% | [5]; [8] 99% | [5]; at 50.0 µM 99.3% | [6]; [7] 80% | [6]; [8] 99% | [6]; at 50.0 µM 99.2%

CSCCl
inactive: [1]; [7] 3% | [1]; [8] 51% | [2]; [7] 3% | [3]; [7] 4% | [4]; [7] 11% | [5]; [7] 0% | [6]; [7] -6%
active: [1]; at 50.0 µM 88.2% | [2]; [8] 73% | [2]; at 50.0 µM 94.5% | [3]; [8] 86% | [3]; at 50.0 µM 90% | [4]; [8] 97% | [4]; at 50.0 µM 88.8% | [5]; [8] 75% | [5]; at 50.0 µM 97.6% | [6]; [8] 95% | [6]; at 50.0 µM 95%

CC#C[P+](c1ccccc1)(c1ccccc1)c1ccccc1
active: [1]; [7] 98% | [1]; [8] 98% | [1]; at 50.0 µM 91.2% | [2]; [7] 87% | [2]; [8] 87% | [2]; at 50.0 µM 92.9% | [3]; [7] 90% | [3]; [8] 90% | [3]; at 50.0 µM 92.8% | [4]; [7] 91% | [4]; [8] 91% | [4]; at 50.0 µM 90.8% | [5]; [7] 86% | [5]; [8] 86% | [5]; at 50.0 µM 90.2% | [6]; [7] 95% | [6]; [8] 95% | [6]; at 50.0 µM 88.8%

O=C1[O][Hg][c]2cccc3cccc1c23
inactive: [5]; [8] 58%
active: [1]; [7] 99% | [1]; [8] 99% | [1]; at 50.0 µM 98.3% | [2]; [7] 100% | [2]; [8] 99% | [2]; at 50.0 µM 99% | [3]; [7] 99% | [3]; [8] 99% | [3]; at 50.0 µM 98.9% | [4]; [7] 89% | [4]; [8] 99% | [4]; at 50.0 µM 98.2% | [5]; [7] 100% | [5]; at 50.0 µM 98.2% | [6]; [7] 100% | [6]; [8] 99% | [6]; at 50.0 µM 97.5%

CC(C)NCC(O)c1ccc(O)c(O)c1.[Pt].c1ccc([PH+](c2ccccc2)c2ccccc2)cc1.c1ccc([PH+](c2ccccc2)c2ccccc2)cc1
active: [1]; [8] 99% | [1]; at 50.0 µM 98.7% | [2]; [8] 98% | [2]; at 50.0 µM 98.8% | [3]; [8] 99% | [3]; at 50.0 µM 99% | [4]; [8] 86% | [4]; at 50.0 µM 97.8% | [5]; [8] 98% | [5]; at 50.0 µM 98.8% | [6]; [8] 99% | [6]; at 50.0 µM 98.8%
inactive: [1]; [7] -7% | [2]; [7] -6% | [3]; [7] -8% | [4]; [7] 11% | [5]; [7] -26% | [6]; [7] 9%
